Source: PubChem BioAssay (NCATS)
Records with an inconclusive call do not appear. Activity calls are given as the source filed them. Calls follow the shape of the dose curve; as a rule, active = well fitted inhibition curve with a large enough effect; inconclusive = small, poorly fitted or top-dose-only effect; inactive = flat fitted curve, though single readings scatter. Peptide text beside a SMILES is read from it.

experiment: qHTS profiling for inhibitors of Plasmodium falciparum proliferation (AID 504749);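 also: 0% = DMSO vehicle and full inhibition = artemisinin control; nearly all actives have a fitted effect of over 60% in size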; details: P. falciparum in erythrocytes, SYBR Green DNA, 72 h; at 28.7 µM (top of the series); parasite line A
Procedure, shortened: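 Readout was DNA-dye fluorescence from lysed cultures, ex 485/em 535 nm. Parasitized red cells had grown 72 h with compound; data scaled between 0.29 uM artemisinin and DMSO wells and corrected using vehicle-only plates.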

activity, negative = inhibition, inactive:
CN(C)CCCOC1C(C(O)CO)OC2OC(C)(C)O[C@@H]21 (some centres not stated) 6.96%
CCC(C)C(=O)OC1CCC=C2C=CC(C)C(CCC3CC(O)CC(=O)O3)[C@@H]21 (some centres not stated) 6.36%
CC(=O)OC1CCC2C3CCc4cc(O)ccc4C3CCC12C (configuration not stated) 6.77%
CC[C@@]12CCCN3CCc4c(n(c5ccccc45)[C@](O)(C(=O)OC)C1)C32 (some centres not stated) 4.65%
CN1CC(=O)N=C1N 1.94%
OCC1OC([S-])[C@H](O)C(O)C1O.[Au+] (some centres not stated) -14%
CC(C)C1CCC(C(=O)NC(Cc2ccccc2)C(=O)O)CC1 (configuration not stated) -12%
CCC(CCC(C)C1CCC2C3CC=C4CC(O)CC[C@@]4(C)C3CC[C@@]12C)C(C)C (some centres not stated) -3.58%
C[C@]12CCC(=O)C=C1CCC1C2C(=O)C[C@]2(C)C1CC[C@]2(O)C(=O)CO (some centres not stated) 3.27%
OCC1O[C@H](OC2C(CO)O[C@@](O)(CO)C2O)C(O)C(O)C1O (some centres not stated) 9.31%
CC1(C)OC2CO[C@]3(COS(N)(=O)=O)OC(C)(C)OC3C2O1 (some centres not stated) 6.34%
CC1(C)OC2CC(=O)OC[C@@]23C1CC(=O)[C@]1(C)C3CC[C@@]2(C)C(c3ccoc3)OC(=O)C3O[C@@]321 (some centres not stated) -0.282%
CCOC(=O)C1=CC(OC(CC)CC)C(NC(C)=O)C(N)C1 (configuration not stated) 0.564%
COC(=O)C(Cc1ccccc1)NC(=O)C(N)CC(=O)O (stereo not drawn) (H-Asp-Phe-OMe; configuration not given here) 0%
C[C@]12C=CC(=O)C=C1CCC1C2C(O)C[C@]2(C)C1CC[C@]2(O)C(=O)CO (some centres not stated) 13%
CC1(C)S[C@H]2C(NC(=O)[C@@H](N)c3ccc(O)cc3)C(=O)N2[C@@H]1C(=O)O (some centres not stated) -0.804%
CC(C)=CCC[C@](C)(O)C1CC=C(C)CC1 (some centres not stated) -5.22%
C[C@]1(c2ccccc2)OC(C(=O)O)=CC1=O 4.24%
CC(=O)N[C@H](CC(C)C)C(=O)O -8.85%
COc1ccc2cc(C(C)CO)ccc2c1 (configuration not stated) 12.4%
CC1CCC(C(C)C)C(=O)C1 (configuration not stated) 0.527%
CNC1CC(N)[C@H](O)[C@@H](O[C@@H]2OC(CO)C3OC4(OC(C(N)CO)C(O)C(O)C4O)O[C@@H]3[C@H]2O)C1O (some centres not stated) 1.25%
CCCC(=O)O[C@]1(C(=O)CO)CCC2[C@@H]3CCC4=CC(=O)CC[C@]4(C)C3C(O)C[C@]21C (some centres not stated) 6.2%
CC(=O)[C@]1(O)CCC2C3C=C(Cl)C4=CC(=O)C5CC5[C@@]4(C)C3CC[C@]21C (some centres not stated) 6.27%
CC(=O)N[C@@H]1C(O)OC(CO)C(O)C1O (some centres not stated) 3.66%
C/C1=C2N=C(/C=C3N=C(/C(C)=C4\[N-]C(C)(C5N=C1C(C)(CCC(=O)NCC(C)OP(=O)([O-])O[C@H]1C(O)C(n6cnc7cc(C)c(C)cc76)O[C@@H]1CO)C5CC(N)=O)C(C)(CC(N)=O)C4CCC(N)=O)C(C)(CC(N)=O)C\3CCC(N)=O)C(C)(C)C/2CCC(N)=O.[CH2-]C1OC(n2cnc3c(N)ncnc32)C(O)C1O.[Co] (some centres not stated) 4.62%
O=C1OC(CO)C(O)C(O)C1O (configuration not stated) 11.9%
CNC1C(OC2C(O[C@@H]3C(O)C(O)[C@@H](N=C(N)N)C(O)C3N=C(N)N)OC(C)[C@@]2(O)CO)OC(CO)C(O)C1O (some centres not stated) 9.26%
Nc1nc2ncc(CNc3ccc(C(=O)NC(CCC(=O)O)C(=O)O)cc3)nc2c(=O)[nH]1 (configuration not stated) 10.3%

same assay, conditions: P. falciparum in erythrocytes, SYBR Green DNA, 72 h; at 28.7 µM (top of the series); parasite line B

activity, negative = inhibition, inactive:
CN(C)CCCOC1C(C(O)CO)OC2OC(C)(C)O[C@@H]21 (some centres not stated) 11.3%
CCC(C)C(=O)OC1CCC=C2C=CC(C)C(CCC3CC(O)CC(=O)O3)[C@@H]21 (some centres not stated) -8.04%
CC(=O)OC1CCC2C3CCc4cc(O)ccc4C3CCC12C (configuration not stated) 4.39%
CC[C@@]12CCCN3CCc4c(n(c5ccccc45)[C@](O)(C(=O)OC)C1)C32 (some centres not stated) -5.85%
CN1CC(=O)N=C1N 0.298%
OCC1OC([S-])[C@H](O)C(O)C1O.[Au+] (some centres not stated) -7.29%
CC(C)C1CCC(C(=O)NC(Cc2ccccc2)C(=O)O)CC1 (configuration not stated) 8.36%
CCC(CCC(C)C1CCC2C3CC=C4CC(O)CC[C@@]4(C)C3CC[C@@]12C)C(C)C (some centres not stated) 13.1%
C[C@]12CCC(=O)C=C1CCC1C2C(=O)C[C@]2(C)C1CC[C@]2(O)C(=O)CO (some centres not stated) -0.753%
OCC1O[C@H](OC2C(CO)O[C@@](O)(CO)C2O)C(O)C(O)C1O (some centres not stated) 4.3%
CC1(C)OC2CO[C@]3(COS(N)(=O)=O)OC(C)(C)OC3C2O1 (some centres not stated) 12.5%
CC1(C)OC2CC(=O)OC[C@@]23C1CC(=O)[C@]1(C)C3CC[C@@]2(C)C(c3ccoc3)OC(=O)C3O[C@@]321 (some centres not stated) 13.3%
CCOC(=O)C1=CC(OC(CC)CC)C(NC(C)=O)C(N)C1 (configuration not stated) -0.576%
COC(=O)C(Cc1ccccc1)NC(=O)C(N)CC(=O)O (stereo not drawn) (H-Asp-Phe-OMe; configuration not given here) 12.1%
C[C@]12C=CC(=O)C=C1CCC1C2C(O)C[C@]2(C)C1CC[C@]2(O)C(=O)CO (some centres not stated) 6.28%
CC(C)=CCC[C@](C)(O)C1CC=C(C)CC1 (some centres not stated) 7.19%
C[C@]1(c2ccccc2)OC(C(=O)O)=CC1=O 8.18%
CC(=O)N[C@H](CC(C)C)C(=O)O 9.6%
COc1ccc2cc(C(C)CO)ccc2c1 (configuration not stated) 6.41%
CC1CCC(C(C)C)C(=O)C1 (configuration not stated) 15.7%
CNC1CC(N)[C@H](O)[C@@H](O[C@@H]2OC(CO)C3OC4(OC(C(N)CO)C(O)C(O)C4O)O[C@@H]3[C@H]2O)C1O (some centres not stated) -26.8%
CCCC(=O)O[C@]1(C(=O)CO)CCC2[C@@H]3CCC4=CC(=O)CC[C@]4(C)C3C(O)C[C@]21C (some centres not stated) 17.5%
CC(=O)[C@]1(O)CCC2C3C=C(Cl)C4=CC(=O)C5CC5[C@@]4(C)C3CC[C@]21C (some centres not stated) 5.21%
CC(=O)N[C@@H]1C(O)OC(CO)C(O)C1O (some centres not stated) 14.7%
C/C1=C2N=C(/C=C3N=C(/C(C)=C4\[N-]C(C)(C5N=C1C(C)(CCC(=O)NCC(C)OP(=O)([O-])O[C@H]1C(O)C(n6cnc7cc(C)c(C)cc76)O[C@@H]1CO)C5CC(N)=O)C(C)(CC(N)=O)C4CCC(N)=O)C(C)(CC(N)=O)C\3CCC(N)=O)C(C)(C)C/2CCC(N)=O.[CH2-]C1OC(n2cnc3c(N)ncnc32)C(O)C1O.[Co] (some centres not stated) 4.58%
O=C1OC(CO)C(O)C(O)C1O (configuration not stated) -2.03%
CNC1C(OC2C(O[C@@H]3C(O)C(O)[C@@H](N=C(N)N)C(O)C3N=C(N)N)OC(C)[C@@]2(O)CO)OC(CO)C(O)C1O (some centres not stated) 13.4%
Nc1nc2ncc(CNc3ccc(C(=O)NC(CCC(=O)O)C(=O)O)cc3)nc2c(=O)[nH]1 (configuration not stated) 16.6%
